“And” between values parts separate entries of the source, which are not always exact repeats. Identical values can stand only once. Screen size: about 5,700 compounds; about 85 (1%) were called active. Cut-off read from the data, not from the text of the source: active = p53-positive nuclei above about 36% (passing the limit was not always enough); inactive = the rest. The entries come from a sample that favours actives as a whole. Where a structure was tested more than once in an assay, its records may differ in their call.

Experiment [1] is described as follows: nuclear p53 accumulation, HPV+ cells – imaging, p53-positive nuclei imaging, 24 h, 48 h (AID 1508601). The following applies: 24/48 h.
The target in experiment [2] is Cellular tumor antigen p53 (Homo sapiens) (UniProt P04637). Described as above. Particulars: 24/48 h, stronger effect = higher value.
The mark [3] stands for this setting: measured here: cell number at 24 h, Library stock concentration: 10 mM.
The mark [4] stands for this setting: measured here: cell number at 48 h, Library stock concentration: 10 mM.
[5] abbreviates: Library stock concentration: 10 mM.
Where [6] appears, read: measured here: p53 positive nuclei at 24 h, Library stock concentration: 10 mM.
Where [7] appears, read: measured here: cell number at 24 h, Library stock concentration: 3.33 mM.
Where [8] appears, read: measured here: cell number at 48 h, Library stock concentration: 3.33 mM.
The mark [9] stands for this setting: Library stock concentration: 3.33 mM.
Setting [10] is: measured here: p53 positive nuclei at 24 h, Library stock concentration: 3.33 mM.
Where [11] appears, read: measured here: cell number at 24 h, concentration not given here.
[12] abbreviates: measured here: cell number at 48 h, concentration not given here.
[13] abbreviates: measured here: p53 positive nuclei at 24 h, concentration not given here.
The mark [14] stands for this setting: measured here: cell number at 24 h, Library stock concentration: 46 uM.
[15] abbreviates: measured here: cell number at 24 h, Library stock concentration: 278 uM.
Where [16] appears, read: measured here: cell number at 24 h, Library stock concentration: 1.67 mM.
[17] abbreviates: measured here: cell number at 48 h, Library stock concentration: 46 uM.
Setting [18] is: measured here: cell number at 48 h, Library stock concentration: 278 uM.
[19] abbreviates: measured here: cell number at 48 h, Library stock concentration: 1.67 mM.
Setting [20] is: Library stock concentration: 46 uM.
Where [21] appears, read: Library stock concentration: 278 uM.
Where [22] appears, read: Library stock concentration: 1.67 mM.
[23] abbreviates: measured here: p53 positive nuclei at 24 h, Library stock concentration: 46 uM.
Setting [24] is: measured here: p53 positive nuclei at 24 h, Library stock concentration: 278 uM.
The mark [25] stands for this setting: measured here: p53 positive nuclei at 24 h, Library stock concentration: 1.67 mM.

Chain of Cellular tumor antigen p53 (Homo sapiens) (P04637 whole entry, looked up): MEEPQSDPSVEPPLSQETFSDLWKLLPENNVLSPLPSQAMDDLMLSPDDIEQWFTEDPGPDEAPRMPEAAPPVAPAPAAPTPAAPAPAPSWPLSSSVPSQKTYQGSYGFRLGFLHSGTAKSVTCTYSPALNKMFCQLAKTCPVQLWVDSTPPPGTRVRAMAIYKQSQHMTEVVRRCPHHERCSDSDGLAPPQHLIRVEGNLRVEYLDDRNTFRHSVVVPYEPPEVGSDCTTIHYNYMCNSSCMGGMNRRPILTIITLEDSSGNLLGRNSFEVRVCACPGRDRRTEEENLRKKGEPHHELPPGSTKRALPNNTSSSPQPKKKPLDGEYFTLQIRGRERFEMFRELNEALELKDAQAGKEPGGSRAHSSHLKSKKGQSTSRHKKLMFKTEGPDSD

For the molecule `CCN1CCN(Cc2ccc(NC(=O)c3ccc(C)c(Oc4ccnc5[nH]ccc45)c3)cc2C(F)(F)F)CC1`, the nuclei count, normalised worked out at 106% in experiment [1] (measured here: cell number at 24 h, Library stock concentration: 80 uM); 105% in experiment [1] (measured here: cell number at 24 h, Library stock concentration: 400 uM); 97.9% in experiment [1] (measured here: cell number at 24 h, Library stock concentration: 2 mM); 101% in experiment [1] (setting [3]); 116% in experiment [1] (measured here: cell number at 48 h, Library stock concentration: 80 uM); 108% in experiment [1] (measured here: cell number at 48 h, Library stock concentration: 400 uM). The nuclei count, normalised was 111% in experiment [1] (measured here: cell number at 48 h, Library stock concentration: 2 mM) and 112% in experiment [1] (setting [4]). Besides, the p53-positive nuclei, normalised was -0.0678% (inactive) in experiment [2] (Library stock concentration: 80 uM); 0.0485% (inactive) in experiment [2] (Library stock concentration: 400 uM); -0.223% (inactive) in experiment [2] (Library stock concentration: 2 mM); -0.127% (inactive) in experiment [2] (setting [5]); -0.156% in experiment [2] (measured here: p53 positive nuclei at 24 h, Library stock concentration: 80 uM); -0.0165% in experiment [2] (measured here: p53 positive nuclei at 24 h, Library stock concentration: 400 uM). In addition, the p53-positive nuclei, normalised was -0.102% in experiment [2] (measured here: p53 positive nuclei at 24 h, Library stock concentration: 2 mM) and -0.00926% in experiment [2] (setting [6]).
Regarding `COc1cccc2c1C(=O)c1c(O)c3c(c(O)c1C2=O)C[C@@](O)(C(=O)CO)C[C@@H]3OC1CC(N)C(OC2CCCCO2)C(C)O1` (stereo partly specified), the nuclei count, normalised in experiment [1] (setting [7]) came to 43.4%; in experiment [1] (setting [8]) it was 38.3%. The values for the p53-positive nuclei, normalised in experiment [2] (setting [9]) and in experiment [2] (setting [10]) were 16.4% (inactive) and 10.3%, respectively.
Take `COc1cccc2c1C(=O)c1c(O)c3c(c(O)c1C2=O)C[C@@](O)(C(=O)CO)CC3O[C@H]1CC(N)C(O)C(C)O1` (stereo partly specified): the nuclei count, normalised in experiment [1] (setting [7]) is 45.5% and 23.6%; in experiment [1] (setting [8]), 36.1% and 17%. Further, the p53-positive nuclei, normalised in experiment [2] (setting [9]) is 21.6% (inactive) and 89.4% (active); in experiment [2] (setting [10]), 2.1% and 92.1%.
As for `C=C1C[C@H](O)[C@H](C/C=C\CCCC(=O)O)[C@H]1/C=C/C(=O)CCCCC`, the nuclei count, normalised came out at 111% in experiment [1] (setting [11]) and 105% in experiment [1] (setting [12]). The figures for the p53-positive nuclei, normalised in experiment [2] (concentration not given here) and in experiment [2] (setting [13]) were 0.125% (inactive) and -0.0213%, respectively.
`Nc1ccn(C2OC(CO)C(O)C2F)c(=O)n1` (stereo unspecified): the nuclei count, normalised turned out to be 115% in experiment [1] (measured here: cell number at 24 h, Library stock concentration: 500 nM); 111% in experiment [1] (measured here: cell number at 24 h, Library stock concentration: 1.5 uM); 77% in experiment [1] (measured here: cell number at 24 h, Library stock concentration: 4.6 uM); 64.6% in experiment [1] (measured here: cell number at 24 h, Library stock concentration: 13.7 uM); 64.5% in experiment [1] (measured here: cell number at 24 h, Library stock concentration: 41 uM); 60.1% in experiment [1] (measured here: cell number at 24 h, Library stock concentration: 123 uM). Moreover, the nuclei count, normalised is 55.2% in experiment [1] (measured here: cell number at 24 h, Library stock concentration: 370 uM); 59.3% in experiment [1] (measured here: cell number at 24 h, Library stock concentration: 1.111 mM); 55.3% in experiment [1] (measured here: cell number at 24 h, Library stock concentration: 3.333 mM); 51.2% in experiment [1] (setting [3]); 115% in experiment [1] (measured here: cell number at 48 h, Library stock concentration: 500 nM); 107% in experiment [1] (measured here: cell number at 48 h, Library stock concentration: 1.5 uM). For the same molecule, the nuclei count, normalised in experiment [1] (measured here: cell number at 48 h, Library stock concentration: 4.6 uM) is 62%; in experiment [1] (measured here: cell number at 48 h, Library stock concentration: 13.7 uM) it was 51.1%; in experiment [1] (measured here: cell number at 48 h, Library stock concentration: 41 uM), 50.8%; in experiment [1] (measured here: cell number at 48 h, Library stock concentration: 123 uM) it was 48.7%; in experiment [1] (measured here: cell number at 48 h, Library stock concentration: 370 uM), 44.4%; in experiment [1] (measured here: cell number at 48 h, Library stock concentration: 1.111 mM), 46.2%. Also, the nuclei count, normalised came out at 45.1% in experiment [1] (measured here: cell number at 48 h, Library stock concentration: 3.333 mM) and 41.5% in experiment [1] (setting [4]). Also, the p53-positive nuclei, normalised in experiment [2] (Library stock concentration: 500 nM) was -0.105% (inactive); in experiment [2] (Library stock concentration: 1.5 uM), -0.0067% (inactive); in experiment [2] (Library stock concentration: 4.6 uM) it was 0.019% (inactive); in experiment [2] (Library stock concentration: 13.7 uM) it was 0.162% (inactive); in experiment [2] (Library stock concentration: 41 uM), 0.839% (inactive); in experiment [2] (Library stock concentration: 123 uM) it was 0.265% (inactive). In addition, the p53-positive nuclei, normalised is 0.43% (inactive) in experiment [2] (Library stock concentration: 370 uM); 0.292% (inactive) in experiment [2] (Library stock concentration: 1.111 mM); 0.443% (inactive) in experiment [2] (Library stock concentration: 3.333 mM); 0.266% (inactive) in experiment [2] (setting [5]); -0.0685% in experiment [2] (measured here: p53 positive nuclei at 24 h, Library stock concentration: 500 nM); 0.0513% in experiment [2] (measured here: p53 positive nuclei at 24 h, Library stock concentration: 1.5 uM). In addition, the p53-positive nuclei, normalised in experiment [2] (measured here: p53 positive nuclei at 24 h, Library stock concentration: 4.6 uM) was 0.0647%; in experiment [2] (measured here: p53 positive nuclei at 24 h, Library stock concentration: 13.7 uM) it was -0.0822%; in experiment [2] (measured here: p53 positive nuclei at 24 h, Library stock concentration: 41 uM), 0.108%; in experiment [2] (measured here: p53 positive nuclei at 24 h, Library stock concentration: 123 uM), 0.0172%; in experiment [2] (measured here: p53 positive nuclei at 24 h, Library stock concentration: 370 uM), -0.0726%; in experiment [2] (measured here: p53 positive nuclei at 24 h, Library stock concentration: 1.111 mM) it was -0.0774%. In addition, the p53-positive nuclei, normalised in experiment [2] (measured here: p53 positive nuclei at 24 h, Library stock concentration: 3.333 mM) is 0.296%; in experiment [2] (setting [6]), -0.0521%.
Turning to `CC(C)(C)Nc1nc2cc(Cl)c(Cl)cc2nc1S(C)(=O)=O`, the nuclei count, normalised in experiment [1] (setting [14]) was 108%; in experiment [1] (setting [15]), 105%; in experiment [1] (setting [16]) it was 93.6%; in experiment [1] (setting [3]) it was 44.4%; in experiment [1] (setting [17]), 118%; in experiment [1] (setting [18]), 109%. Further, the figures for the nuclei count, normalised in experiment [1] (setting [19]) and in experiment [1] (setting [4]) were 106% and 50%, respectively. Besides, the p53-positive nuclei, normalised in experiment [2] (setting [20]) was -0.222% (inactive); in experiment [2] (setting [21]), -0.1% (inactive); in experiment [2] (setting [22]) it was -0.239% (inactive); in experiment [2] (setting [5]) it was 1.33% (inactive); in experiment [2] (setting [23]) it was -0.151%; in experiment [2] (setting [24]) it was -0.151%. The p53-positive nuclei, normalised in experiment [2] (setting [25]) came out at 0.616%; in experiment [2] (setting [6]), 1.86%.
`CC(C)CC1(CO)CCCN(C(=O)c2cccc(C#CC(C)(C)O)c2)C1` (stereo unspecified): the nuclei count, normalised in experiment [1] (setting [11]) worked out at 99%; in experiment [1] (setting [12]), 100%. Besides, the p53-positive nuclei, normalised in experiment [2] (concentration not given here) is 0.108% (inactive); in experiment [2] (setting [13]), 0.27%.
As for `O=C(O)C1=CC(O)C(O)C(O)C1` (stereo unspecified), the nuclei count, normalised in experiment [1] (setting [7]) and in experiment [1] (setting [8]) was 109% throughout. Further, the p53-positive nuclei, normalised in experiment [2] (setting [9]) is -0.187% (inactive); in experiment [2] (setting [10]), -0.275%.
As for `O=C(O)c1cc(-c2ccccc2)nc2ccccc12`, the nuclei count, normalised turned out to be 111% in experiment [1] (setting [7]) and 106% in experiment [1] (setting [8]). For the same molecule, the p53-positive nuclei, normalised in experiment [2] (setting [9]) was -0.105% (inactive); in experiment [2] (setting [10]) it was -0.282%.
As for `COC(=O)C(NC(=O)c1cc(-c2ccccc2)nc2ccccc12)c1ccccc1` (stereo unspecified), the nuclei count, normalised came out at 105% in experiment [1] (setting [14]); 105% in experiment [1] (setting [15]); 93.3% in experiment [1] (setting [16]); 96.9% in experiment [1] (setting [3]); 111% in experiment [1] (setting [17]); 107% in experiment [1] (setting [18]). Also, the nuclei count, normalised in experiment [1] (setting [19]) was found to be 100%; in experiment [1] (setting [4]), 103%. The p53-positive nuclei, normalised was -0.241% (inactive) in experiment [2] (setting [20]); -0.232% (inactive) in experiment [2] (setting [21]); -0.104% (inactive) in experiment [2] (setting [22]); 0.115% (inactive) in experiment [2] (setting [5]); -0.21% in experiment [2] (setting [23]); -0.0834% in experiment [2] (setting [24]). Also, the p53-positive nuclei, normalised in experiment [2] (setting [25]) turned out to be 0.359%; in experiment [2] (setting [6]), 0.069%.
For `COc1cc2ncc(-c3ccccc3)nc2cc1OC`, the results for the nuclei count, normalised in experiment [1] (setting [7]) and in experiment [1] (setting [8]) were 78.5% and 45.1%, respectively. Further, the p53-positive nuclei, normalised in experiment [2] (setting [9]) is 55.2% (active); in experiment [2] (setting [10]), 3.05%.

Values taken from PubChem BioAssay AID1508601 (ICCB-Longwood Screening Facility, Harvard Medical School, 2020).
